Active and inactive are the calls of the source. Calls follow the shape of the dose curve; as a rule, active = well fitted curve in the direction sought with a large enough effect in the repeat runs; inconclusive = weak or mixed curves; inactive = flat fitted curve, though single readings scatter.

This assay can be described thus: qHTS assay to test for compound auto fluorescence at 535 nm (green) in HepG2 cell free culture (AID 720686). The settings on record: Cell-free medium, green autofluorescence 485/535 nm; series mostly up to 91.3 µM. The source says: U.S. Tox21 Program National Center for Advancing Translational Sciences [NCATS] NIH Chemical Genomics Center [NCGC] U.S. Environmental Protection Agency [EPA] National Institutes of Environmental Health Sciences [NIEHS] National Toxicology Program [NTP] U.S. Food and Drug Administration [FDA] Tox21 Assay Overview: Compound auto fluorescence often interferes with screening of the compound library against various biological targets and signaling pathways. Some of these compounds may have fluorophoric properties. Such properties may interfere with the assay outputs resulting in false positives and/or negatives. To decrease such complications and ensure the compound activities are relevant in terms of biological response, the Tox21 10K compound library was screened for auto fluorescence. From the fluorophores used as reporter signals in our screening assays, the auto fluorescence equivalencies of compounds against three fluorophores have been evaluated: Triamterene, Fluorescein and Rose Bengal sodium for blue, green and red fluorescence, respectively. The fluorescence intensities were measured using Excitation/Emission wavelengths at 405/460nm, 485/535nm and 540/590nm for blue, green and red labels, respectively. This assay includes the green fluorescence data.
Tox21 Assay Protocol Summary: 5 uL of culture medium (MEM containing 10% FBS) per well was dispensed into black wall/clear bottom 1536-well plates using a Multidrop Combi Dispenser (ThermoFisher Scientific, Waltham, MA). After 23 nL compound or DMSO vehicle was transferred into assay plate by a pintool work station (Kalypsys, San Diego, CA), fluorescence intensities in the assay plates were measured by an Envision (PerkinElmer, Shelton, CT) plate reader using three labels for measuring blue, green and red fluorescence at […] 460, 535 and 590nm respectively.
Regarding `CSc1ccc(Cl)cc1`, the call was inactive.
Then `CCCCCCCCCCCCCCCC(=O)OC(C)C`, with “inactive”; and `C[C@]12CC[C@@H]3c4ccc(O)cc4CC[C@H]3[C@@H]1C[C@@H](O)[C@@H]2O`, with “inactive”; and `CC(=O)OCc1ccco1`, with “inactive”.
For `C[Si]1(C)O[Si](C)(C)O[Si](C)(C)O[Si](C)(C)O1`, the result was inactive.
Then `Brc1ccc(Br)c(Br)c1`, with “inactive”; and `O=C(O)c1cc2ccccc2cc1O`, with “inactive”.
Take `C=Cc1ccc(C)cc1`: the call was inactive.
Then `COc1cc(OC)c(C(=O)CCCN2CCCC2)c(OC)c1`, with “inactive”; and `O=S(=O)(O)c1ccc(N=Nc2c(O)ccc3cc(S(=O)(=O)O)ccc23)cc1`, with “inactive”.
The value for `Cc1ccc([N+](=O)[O-])cc1S(=O)(=O)O` was “inactive”; that for `CC1(C)NC(=O)NC1=O` was “inactive”.
For the compound `O=S(=O)(O)c1ccccc1`, the compound was classed as inactive.
Then `C=C(C)C(=O)OCC(C)C`, with “inactive”; and `CCc1ccccc1CC`, with “inactive”; and `CC(C)c1cccc(C(C)C)c1`, with “inactive”.
For the compound `CCCCCCCCCCCC(=O)OC`, the compound was classed as inactive.
`COCCCN`: the compound was classed as inactive.
Then `Cc1ccc(C(C)C)c(O)c1`, with “inactive”.
The value for `O=C(O)c1ccc(C(=O)O)c(C(=O)O)c1` was “inactive”; that for `CNC(=S)N(C)C` was “inactive”; that for `CN(C)c1ccc(Cc2ccc(N(C)C)cc2)cc1` was “inactive”.
Then `CCOCC(=O)O`, with “inactive”; and `CN1C(=O)CC[C@H]1c1cccnc1`, with “inactive”; and `OC1C(O)C(O)C(O)C(O)C1O` (stereo not given), with “inactive”.
For `COc1ccc(N)c(C)c1`, the compound was classed as inactive.
Turning to `O=C(O)Cn1c(=O)n(Cc2ccc(Br)cc2F)c(=O)c2ccc(Cl)cc21`, the result was inactive.
The value for `CCCCCCO` was “inactive”.
Then `CCCCCCCCCCN`, with “inactive”; and `OCc1ccccc1`, with “inactive”.
Then `O=C(O)c1ccc(S(=O)(=O)N(Cl)Cl)cc1`, with “inactive”; and `C=C(C)CNCC`, with “inactive”; and `CC(C)OC(=O)COc1ccc(Cl)cc1Cl`, with “inactive”.
As for `CC(=O)CC(C)(C)O`, the call was inactive.
Consider `CCOC(=O)c1ccc(N)cc1`, for which the compound was classed as inactive.
Take `C=CC(C)CCCC(C)(C)O` (stereo not given): the compound was called inactive.
Then `C=CCCCCCCCCC(=O)O`, with “inactive”; and `COC(=O)CCCC(=O)OC`, with “inactive”.
`Cc1ccc2ncccc2c1`: the result was inactive.
`O=[N+]([O-])c1ccc2nc[nH]c2c1`: the result was inactive.
